Holding throughout (experiment): NCI-60 one-dose screen, 48 h (100 = growth as untreated, 0 = no growth, -100 = all killed)
Holding throughout (details): 10 µM unless noted

For experiment [1], the system named is NCI-H23 lung.
Experiment [2] relates to NCI-H226 lung.
Experiment [3] relates to NCI-H322M lung.
Experiment [4] has as its system HOP-62 NSCLC.
Experiment [5] deals with NCI-H460 lung.
Experiment [6] relates to HOP-92 NSCLC.
Experiment [7] has as its system NCI-H522 lung.
Experiment [8] relates to A549/ATCC NSCLC.
Experiment [9] has as its system 786-0 renal.
Experiment [10] deals with COLO 205 colon.
Experiment [11] concerns DU-145 prostate.
The subject of experiment [12] is K-562 leukemia.
Experiment [13] relates to MALME-3M melanoma.
Experiment [14] concerns MDA-MB-231 breast.
Experiment [15] deals with RXF 393 renal.
In experiment [16] the test system is SF-268 CNS.
Experiment [17] deals with SF-295 CNS.
The subject of experiment [18] is SF-539 CNS.
In experiment [19] the test system is UACC-257 melanoma.
For experiment [20], the system named is M14 melanoma.

Compounds without any hit were thinned out: in the full panel of roughly 83,000, 20% have a hit.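 Interpretation: 100, growth as untreated; towards 0, rising growth inhibition; 0, no net growth; 0 to -100, cell death. Compounds scoring below 10 were considered active.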 Unmarked numbers belong to inactive results. Active and inactive are the calls of the source.

As for `CCOC(=O)C1CCN(S(=O)(=O)/N=C2/NC(=O)NC2=C(Cl)Cl)CC1`, the growth in experiment [1] is 16.7%; in experiment [2] it was 118%; in experiment [3], 31.1%; in experiment [4], 20.2%; in experiment [5], 7.43% (active); in experiment [6], -73.9% (active). Further, the growth was -69.4% (active) in experiment [7]; 21% in [8]; 3.63% (active) in experiment [9]; -69.6% (active) in experiment [10]; 25.7% in experiment [11]; -15.7% (active) in experiment [12]. Also, the growth is -60% (active) in experiment [13]; 9.62% (active) in [14]; 83.8% in experiment [15]; 11.2% in experiment [16]; 17.4% in experiment [17]; -4.27% (active) in [18]. Also, the growth in [19] is 19.9%; in [20], -22.4% (active).

As for `CC(=O)Oc1ccc(O)cc1`, the growth in experiment [1] is 95.2%; in [2] it was 106%; in experiment [3], 97.2%; in experiment [4], 113%; in [5], 108%; in experiment [6], 98.3%. The growth is 33.3% in [7]; 91.6% in [8]; 110% in experiment [9]; 120% in experiment [10]; 102% in experiment [11]; 96.7% in experiment [12]. For the same compound, the growth was 102% in experiment [13]; 95.4% in [14]; 115% in experiment [15]; 98.8% in experiment [16]; 101% in experiment [17]; 101% in [18]. In addition, the figures for the growth in experiment [19] and in [20] were 83% and 98.3%, respectively.

With `O=C1Nc2ccc(Cl)cc2/C1=N/c1nc(-c2ccc(F)cc2)cs1`, the growth in experiment [1] is 44%; in experiment [2], 75%; in experiment [3], 65.7%; in experiment [4], 54.1%; in experiment [5], 34.1%; in experiment [6], 34.3%. Besides, the growth in experiment [7] is 20.7%; in experiment [8], 43.6%; in experiment [9], 47.3%; in experiment [10] it was 31.4%; in experiment [11], 69.8%; in experiment [12] it was 14.6%. Besides, the growth was 53.6% in experiment [13]; 31.3% in experiment [14]; 37% in [15]; 46% in experiment [16]; 39.6% in [17]; 48.6% in experiment [18]. Besides, the growth is 36.5% in experiment [19] and 38.7% in [20].

Take `CN1CC=C(c2cc(NC(=O)Nc3ccc(Oc4ccnc(NC(=O)C5CC5)c4)c(F)c3)cc(C(F)(F)F)c2)CC1`: the growth in experiment [1] was -14.8% (active); in experiment [2], 4.49% (active); in [3] it was 7.64% (active); in experiment [4] it was -13.2% (active); in experiment [5], -5.88% (active); in experiment [6], -17% (active). Further, the growth is -49.8% (active) in [7]; -6.76% (active) in [8]; -6.75% (active) in experiment [9]; -26.2% (active) in experiment [10]; 9.52% (active) in experiment [11]; -12.2% (active) in experiment [12]. Moreover, the growth is -32.5% (active) in experiment [13]; -11.8% (active) in experiment [14]; -27.4% (active) in experiment [15]; -1.76% (active) in [16]; -9.64% (active) in experiment [17]; -47.9% (active) in [18]. Besides, the growth in [19] was -0.573% (active); in experiment [20], -38.3% (active).

`C/C(=N\NC(=O)c1ccncc1)c1ccc(N)cc1`: the growth was 101% in [1]; 102% in experiment [2]; 91.5% in experiment [3]; 95.8% in experiment [4]; 99.3% in [5]; 80.6% in [6]. The growth was 75.4% in [7]; 90.6% in experiment [8]; 99% in experiment [9]; 117% in [10]; 107% in experiment [11]; 83.6% in experiment [12]. Besides, the growth in experiment [13] was 98.5%; in experiment [14] it was 98.4%; in experiment [15], 106%; in experiment [16], 99.2%; in experiment [17], 99.4%; in [18], 98.5%. Also, the figures for the growth in experiment [19] and in [20] were 93% and 102%, respectively.

With `O=CN1N=C(c2ccc(Cl)cc2)CC1c1cccc(Nc2ccnc3cc(C(F)(F)F)ccc23)c1` (stereo not given), the growth in experiment [1] is 50.6%; in [2] it was 61.9%; in experiment [3], 82.4%; in [4] it was 67.1%; in [5], 57.9%; in experiment [6], 66.3%. In addition, the growth in experiment [7] was 57%; in experiment [8] it was 61.4%; in experiment [9] it was 81.5%; in experiment [10], 60.1%; in experiment [11] it was 70.1%; in experiment [12], 24.9%. Besides, the growth in experiment [13] is 77.5%; in experiment [14], 80.7%; in experiment [15] it was 71.4%; in experiment [16], 58.9%; in experiment [17] it was 51.4%; in experiment [18], 78.7%. The growth is 52.1% in experiment [19] and 74% in experiment [20].

`CN1CCN(C(=O)[C@@]2(C)CC[C@]3(C)CC[C@]4(C)C(=CC[C@@H]5[C@@]6(C)CC[C@H](OC(=O)c7cccnc7)C(C)(C)[C@@H]6CC[C@]54C)[C@@H]3C2)CC1`: the growth in [1] was 75.3%; in experiment [2], 95.2%; in experiment [3] it was 94.9%; in [4], 83.7%; in experiment [5], 11.7%; in experiment [6] it was 79.2%. Besides, the growth in experiment [7] was 98.6%; in experiment [8] it was 69.8%; in experiment [9] it was 13%; in experiment [10] it was 68.3%; in experiment [11] it was 78.7%; in experiment [12] it was -24.1% (active). For the same compound, the growth in experiment [13] was 60.2%; in experiment [14], 48.4%; in experiment [15] it was 60.3%; in experiment [16], 85.4%; in [17], 67.8%; in experiment [18], 59.8%. Besides, the values for the growth in experiment [19] and in [20] were 58.6% and 80.7%, respectively.

Values taken from PubChem BioAssay (NCI).
